For 40 compounds, Potency results are on record in PubChem BioAssay (Tox21).

Results filed as inconclusive are left out. A call without a number means that no potency is given here. The source made the active and inactive calls. Calls come from the whole dose curve; as a rule, active = well fitted cell-killing curve with a large enough effect in the repeat runs; inconclusive = weak or mixed curves, or effect the other way; inactive = no such curve, though single readings can be large or run the other way.

A short description of the experiment: qHTS assay to identify small molecule agonists of the vitamin D receptor (VDR) signaling pathway - cell viability counter screen (AID 743224). Note: nearly all actives have a fitted effect of over 50% in size. Conditions: VDR-bla HEK293T viability, CellTiter-Glo luminescence, 16 h; series mostly up to 62.6 µM. The text has this: U.S. Tox21 Program National Center for Advancing Translational Sciences [NCATS] NIH Chemical Genomics Center [NCGC] U.S. Environmental Protection Agency [EPA] National Institutes of Environmental Health Sciences [NIEHS] National Toxicology Program [NTP] U.S. Food and Drug Administration [FDA] Tox21 Assay Overview: The vitamin D receptor (VDR), a member of nuclear hormone receptor superfamily, plays a critical role in calcium homeostasis and bone metabolism. It is also involved in cell differentiation and growth, and thrombogenicity. […] The cytotoxicity of the Tox21 compound library against the VDR-bla cell line was tested in parallel by measuring the cell viability using CellTiter-Glo assay (Promega, Madison, WI) in the same wells.
Tox21 Assay Protocol Summary: VDR-bla cells were dispensed at 2,000 cells/6 uL/well into black wall/clear-bottom 1536-well plates using a Multidrop Combi (Thermo Fisher Scientific, Waltham, MA) dispenser. After the assay plates were incubated at a 37C and 5% CO2 for 4 h, 23 nL of compounds dissolved in DMSO, positive controls or DMSO only was transferred to the assay plate by a Pintool station (Kalypsys, San Diego, CA). The plates were incubated at 37C and 5% CO2 for 16 h. After 1 uL of LiveBLAzerTM B/G FRET substrate was added using a Bioraptr Flying Reagent Dispenser (FRD) workstation (Beckman Coulter, Indianapolis, IN, USA), the plates were incubated at room temperature for 2 h, and fluorescence intensity was measured by an Envision plate reader (PerkinElmer, Shelton, CT). For cell viability readout that measures cytotoxicity, 3 ul/well of CellTiter-Glo reagent was added into the assay plates using a FRD. After 30 min incubation at room temperature, the luminescence intensity in the plates was measured using a ViewLux (PerkinElmer) plate reader.
A general note: Quantitative high-throughput screening tests each substance at several concentrations.
On to `CNC(=O)O/N=C(/CSC)C(C)(C)C`, for which the Potency entry was “inactive”. The same measure for `CCOP(=S)(OCC)SCCl`: “inactive”; for `C/C(=N\NC(=O)Nc1cc(F)cc(F)c1)c1ncccc1C(=O)O`: “inactive”; for `Oc1ccc(Cc2ccc(O)cc2)cc1`: “inactive”. The same measure for `O=C/C=C/c1ccco1`: “inactive”; for `O=C(O)C(Cl)Br` (stereo not given): “inactive”. Under `Cn1c(N)nc2c3cccnc3ccc21` stands “inactive”; under `CN1C(=O)COc2c(C(=O)NC3CN4CCC3CC4)cc(Cl)cc21` (stereo not given), “inactive”; under `CC(=O)OCC1=C(C(=O)O)N2C(=O)[C@@H](N)[C@H]2SC1`, “inactive”. Consider `S=C=S`, for which the Potency result is “inactive”. Regarding `O=CCCl`, the Potency result is “inactive”. Under `CC[C@@H](CO)NC(=O)[C@@H]1C=C2c3cccc4[nH]cc(c34)C[C@H]2N(C)C1` stands “inactive”; under `CNC(=O)Oc1cc(C)c(N(C)C)c(C)c1`, “inactive”; under `CCN[C@H](C)Cc1cccc(C(F)(F)F)c1`, “inactive”. Under `CCC(=O)c1ccc(Cl)cc1` stands “inactive”. The same measure for `c1ccc2c(c1)CCNC2`: “inactive”; for `O=S1(=O)OCCO1`: “inactive”.

In the case of `CCCCCCCC(=O)Cl`, the Potency entry is “inactive”. Take `CCC1(CC)C(=O)C=CNC1=O`: the Potency result was “inactive”.

Turning to `CCC(C)C(C)(COC(N)=O)COC(N)=O` (stereo not given), the Potency result is “inactive”. The same measure for `CCCCS(=O)(=O)Cl`: “inactive”; for `CN1COCN(Cc2cnc(Cl)s2)/C1=N\[N+](=O)[O-]`: “inactive”; for `O=C(Cl)C(Cl)(Cl)Cl`: “inactive”. The same measure for `Cc1cccc2sc3nncn3c12`: “inactive”; for `CCCOC(=O)Cc1ccc(OCC(=O)N(CC)CC)c(OC)c1`: “inactive”.

On to `C1CN2CCC1CC2`, for which the Potency result is “inactive”. The same measure for `CCOc1cc(OP(=S)(OC)OC)nc(CC)n1`: “inactive”; for `C=CC1(C)OC(=O)N(c2cc(Cl)cc(Cl)c2)C1=O` (stereo not given): “inactive”; for `COP(=O)(O)OC`: “inactive”.

Regarding `Oc1ccc2c3c1O[C@H]1[C@@H](O)C=C[C@H]4[C@@H](C2)NCC[C@@]341`, the Potency entry is “inactive”. For `CC[C@H](O)C(C[C@H](C)N(C)C)(c1ccccc1)c1ccccc1`, the Potency result was “inactive”. With `CCCOC(=O)c1cncn1C(C)c1ccccc1` (stereo not given), the Potency entry was “inactive”. The same measure for `CON(C)C(=O)Nc1ccc(Br)cc1`: “inactive”; for `O=c1[nH]oc2c1CCNC2`: “inactive”; for `C[C@@H](N)[C@@H](O)c1ccccc1`: “inactive”.

Consider `CC(=NC#N)N(C)Cc1ccc(Cl)nc1`, for which the Potency entry is “inactive”. In the case of `CCSC(=O)Cl`, the Potency result is “inactive”. The same measure for `CCN[C@@H](C)Cc1ccccc1`: “inactive”. Turning to `Cc1ccc2cc(C)ccc2c1`, the Potency result was “inactive”. The same measure for `Cn1c(CCCC(=O)O)nc2cc(N(CCCl)CCCl)ccc21`: “inactive”.
